Structures can show the parent of a compound that is named as a salt. ± gives the standard deviation of the averaged measurements.
How the values were obtained:
Test in all cases: cell viability (% of vehicle); higher = less cytotoxic
Conditions in all cases: 10 µM; 72 h
HCI01 = tested on: HCI01 (cells of a triple-negative basal-like breast cancer xenograft)
HCI03 = tested on: HCI03 (cells of an ER-positive luminal breast cancer xenograft)
HCI09 = tested on: HCI09 (cells of a triple-negative luminal androgen receptor type breast cancer xenograft)
HCI11 = tested on: HCI11 (cells of an ER-positive luminal breast cancer xenograft)
HCI13 = tested on: HCI13 (cells of an ER-positive luminal breast cancer xenograft)
HCI16 = tested on: HCI16 (cells of a triple-negative basal-like breast cancer xenograft)
UCD52 = tested on: UCD52 (cells of a triple-negative basal-like breast cancer xenograft)
WHIM2 = tested on: WHIM2 (cells of a triple-negative basal-like breast cancer xenograft)
WHIM30 = tested on: WHIM30 (cells of a triple-negative basal-like breast cancer xenograft)
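Further: PDX cells carrying CMV promoter-driven luciferase, viability read as total photon flux per second by IVIS imaging following D-luciferin, vehicle control 0.1% DMSO.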

## CC(C)(C)NC(=O)NC(C(=O)N1CC2C(C1C(=O)NC(CC1CCC1)C(=O)C(N)=O)C2(C)C)C(C)(C)C (stereo not given) [Boceprevir]
HCI01
  cell viability: 100 ± 19
HCI03
  cell viability: 83.8
HCI09
  cell viability: 87.2 ± 6.2
HCI11
  cell viability: 101
HCI13
  cell viability: 72.5 ± 1.2
HCI16
  cell viability: 65.1
UCD52
  cell viability: 80.1 ± 16
WHIM2
  cell viability: 80.7 ± 15
WHIM30
  cell viability: 85.1 ± 8.9

## CC1CCc2cc(F)cc3c(=O)c(C(=O)O)cn1c23 (stereo not given) [Flumequine]
HCI01
  cell viability: 92.8 ± 10
HCI03
  cell viability: 156
HCI09
  cell viability: 93.1 ± 7.6
HCI11
  cell viability: 118
HCI13
  cell viability: 117 ± 6.8
HCI16
  cell viability: 138
UCD52
  cell viability: 107 ± 5.8
WHIM2
  cell viability: 98.4 ± 4.2
WHIM30
  cell viability: 135 ± 15

## CC(C)(C)c1cc(C(C)(C)C)c(NC(=O)c2c[nH]c3ccccc3c2=O)cc1O [Ivacaftor (VX-770)]
HCI01
  cell viability: 41.4 ± 24
HCI03
  cell viability: 83.8
HCI09
  cell viability: 18.7 ± 3.1
HCI11
  cell viability: 139
HCI13
  cell viability: 29.5 ± 4.1
HCI16
  cell viability: 121
UCD52
  cell viability: 97.2 ± 20
WHIM2
  cell viability: 34.4 ± 0.58
WHIM30
  cell viability: 200 ± 19

## C=C[C@]1(C)C[C@@H](OC(=O)CSC2C[C@H]3CC[C@@H](C2)N3C)[C@]2(C)[C@H](C)CC[C@]3(CCC(=O)[C@H]32)[C@@H](C)[C@@H]1O (stereo not given in full) [Retapamulin]
HCI01
  cell viability: 73.5 ± 21
HCI03
  cell viability: 113
HCI09
  cell viability: 83.2 ± 3.2
HCI11
  cell viability: 93.3
HCI13
  cell viability: 111 ± 10
HCI16
  cell viability: 109
UCD52
  cell viability: 81.8 ± 4.8
WHIM2
  cell viability: 80.3 ± 5.3
WHIM30
  cell viability: 146 ± 15

## O=P(O)(O)C(O)(Cn1ccnc1)P(=O)(O)O [Zoledronic Acid]
HCI01
  cell viability: 134 ± 17
HCI03
  cell viability: 135
HCI09
  cell viability: 88.4 ± 13
HCI11
  cell viability: 172
HCI13
  cell viability: 75.2 ± 8.7
HCI16
  cell viability: 94.7
UCD52
  cell viability: 60.6 ± 1.4
WHIM2
  cell viability: 68.7 ± 15
WHIM30
  cell viability: 107 ± 21

## CN[C@H](CC(C)C)C(=O)N[C@H]1C(=O)N[C@@H](CC(N)=O)C(=O)N[C@H]2C(=O)N[C@H]3C(=O)N[C@H](C(=O)N[C@H](C(=O)O)c4cc(O)cc(O)c4-c4cc3ccc4O)[C@H](O)c3ccc(c(Cl)c3)Oc3cc2cc(c3O[C@@H]2O[C@H](CO)[C@@H](O)[C@H](O)[C@H]2O[C@H]2C[C@](C)(N)[C@H](O)[C@H](C)O2)Oc2ccc(cc2Cl)[C@H]1O [Vancomycin hydrochloride]
HCI01
  cell viability: 125 ± 1.7
HCI03
  cell viability: 110
HCI09
  cell viability: 146 ± 38
HCI11
  cell viability: 92.4
HCI13
  cell viability: 195 ± 13
HCI16
  cell viability: 167
UCD52
  cell viability: 122 ± 7.7
WHIM2
  cell viability: 107 ± 4.2
WHIM30
  cell viability: 148 ± 22

## O=C1NC(=O)[C@@H](c2c[nH]c3ccccc23)[C@H]1c1cn2c3c(cccc13)CCC2 [Tivantinib (ARQ 197)]
HCI01
  cell viability: 161 ± 20
HCI03
  cell viability: 81
HCI09
  cell viability: 51.5 ± 4.9
HCI11
  cell viability: 111
HCI13
  cell viability: 43.6 ± 9.6
HCI16
  cell viability: 125
UCD52
  cell viability: 81.8 ± 4.7
WHIM2
  cell viability: 107 ± 11
WHIM30
  cell viability: 147 ± 26

## Cc1cccc(C)c1NC(=O)C1CCCCN1C.Cl (stereo not given) [Mepivacaine HCl]
HCI01
  cell viability: 87.6 ± 1.4
HCI03
  cell viability: 89.2
HCI09
  cell viability: 97.91 ± 0.71
HCI11
  cell viability: 96.2
HCI13
  cell viability: 124 ± 2.2
HCI16
  cell viability: 118
UCD52
  cell viability: 70.4 ± 3.6
WHIM2
  cell viability: 89.7 ± 14
WHIM30
  cell viability: 166 ± 4.5

## CCCC(=O)Nc1ccc(OCC(O)CNC(C)C)c(C(C)=O)c1.Cl (stereo not given) [Acebutolol HCl]
HCI01
  cell viability: 125 ± 5.8
HCI03
  cell viability: 123
HCI09
  cell viability: 102 ± 22
HCI11
  cell viability: 106
HCI13
  cell viability: 76.3 ± 3.2
HCI16
  cell viability: 156
UCD52
  cell viability: 97.1 ± 7
WHIM2
  cell viability: 98.7 ± 8.9
WHIM30
  cell viability: 131.6 ± 0.063

## CCOC(=O)NC1CCC2C(C1)CC1C(=O)OC(C)C1C2C=Cc1ccc(-c2cccc(F)c2)cn1 (stereo not given) [Vorapaxar]
HCI01
  cell viability: 132 ± 37
HCI03
  cell viability: 121
HCI09
  cell viability: 90.5 ± 21
HCI11
  cell viability: 104
HCI13
  cell viability: 84.1 ± 22
HCI16
  cell viability: 108
UCD52
  cell viability: 76.4 ± 3.5
WHIM2
  cell viability: 115 ± 27
WHIM30
  cell viability: 72.6 ± 10

— the supplement of paper PMC6992640
